This is a sample that favours compounds with a hit; in the whole collection about 6.9% have one here.
MPTP inh: mitochondrial permeability transition pore inhibitors, primary screen, biochemical, isolated mouse mitochondria, absorbance; Ca2+ swelling absorbance, 30 min; inhibition, % at 10 µM; actives 1.4% (n = 360,000); AID 602449, 2012;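 active means inhibition of 50% or more, scaled per plate between neutral and stimulator controls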;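 further: 0% = DMSO wells given calcium and 100% = 1 mM EGTA wells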
GRIN3A LBD mod: binders of NR3A ligand-binding domain, primary screen, biophysical, differential scanning fluorimetry, uHTS; actives 2.5% (n = 340,000); Glutamate receptor ionotropic, NMDA 3A (GRIN3A) ligand-binding domain; NR3A LBD differential scanning fluorimetry, Tm shift; 0% = protein alone, 100% = glycine-bound protein; Tm shift relative to glycine control, % at 25 µM;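 active means melting temperature shift of at least 10% of the positive control shift, at one fixed dose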
Mdm2 MdmX PPI: inhibitors of human Mdm2-MdmX association, primary screen, cell-based, luminescence, split luciferase, SaOS-2, uHTS | Protein Mdm4 (Homo sapiens) + E3 ubiquitin-protein ligase Mdm2 (Homo sapiens), … | SaOS-2 split-luciferase Mdm2/MdmX complementation | inhibition, % at 8 µM | actives 3% (n = 330,000);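 active means inhibition of at least 50% at 8 µM in the primary screen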
CSC inhib: cancer stem cell viability inhibitors, primary screen, luminescence | inhibition, % at 7.5 µM | cancer stem cell-like cells viability | AID 2717, 2010 | actives 1.1% (n = 300,000); in the data active means inhibition above about 75%; tested in HMLE shEcad cells
Beta apoptosis: inhibitors of cytokine-induced beta cell apoptosis, primary screen, luminescence; actives 0.8% (n = 300,000); INS-1E cytokine-induced death, ATP luminescence, 48 h; percent of positive-control rescue, neutral wells zero; protection from apoptosis, % (no concentration beside the values); AID 435005, 2010;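 active means Every replicate reaches about 75%, or at least half do and their mean reaches it too, limit read from the data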;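 further: 0% = cytokine-treated negative control wells and 100% = positive control rescue; higher means more ATP so stronger rescue from cytokine killing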
SKKanGAS inh: S. pyogenes SKKanGAS growth inhibitors in kanamycin, primary screen, streptokinase expression inhibitor project, SKKanGAS strain, BacTiter-Glo luminescence; inhibition, % at 7.5 µM; actives 1.3% (n = 300,000); 6 h;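 active means mean replicate score, as percent of positive control median, at least 50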;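 further: strain carries kanamycin resistance gene driven by streptokinase promoter and grows in 40 µg/ml kanamycin; loss of luminescence reflects streptokinase promoter inhibition or plain growth inhibition; 0% = median of DMSO wells and 100% = positive control at its reference dose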
* = called active by the depositor; . = not tested or not shown.

SMILES | MPTP inh | GRIN3A LBD mod | Mdm2 MdmX PPI | CSC inhib | Beta apoptosis | SKKanGAS inh
Cc1cccc(OCCCC(=O)N2CCCCCC2)c1C | 1.6 | 0.9 | 8.8 | -9.1 | -2.9 | 2.4
CN1CCCC(OC(=O)c2ccccc2F)C1 (configuration not stated) | 1.5 | -3.5 | 9.4 | -13.4 | -6.5 | -2.9
COc1ccc(-c2coc3cc(O)cc(O)c3c2=O)cc1 | 0.1 | 11.9* | -112.5 | 1.2 | 0.1 | -0.5
COc1ccc(C(=O)CC(=O)c2ccc(OC)cc2)cc1 | 0.1 | -18.3 | 33.8 | 18.1 | -1.1 | -2.8
CC(C)c1ccc(/C=C2\SC(=O)N(CC(=O)NCCCn3ccnc3)C2=O)cc1 | 11.0 | -0.4 | 6.3 | -13.9 | -19.1 | 0.9
Cc1ccc(-c2csc(N(CCO)CCCn3c(C(F)(F)F)nc4cc(C(F)(F)F)ccc43)n2)cc1 | 0.3 | 18.6* | 3.7 | 4.1 | -10.2 | 44.1
O=C1c2ccccc2C(c2nnnn2-c2ccc3c(c2)OCCO3)N1Cc1ccc2c(c1)OCO2 (configuration not stated) | -0.4 | . | . | . | . | .
CC(=O)c1ccc(NS(=O)(=O)c2ccc(N/C=C/C(=O)c3ccc(F)cc3)cc2)cc1 | 16.4 | 15.9* | -4.9 | 8.9 | 0.6 | 30.2
Nc1nc(=S)[nH]c2c1C1(CCCCC1)Cc1ccccc1-2 | 0.5 | 13.4* | . | -4.7 | -1.0 | 2.2
CCOc1ccc(NC(=O)c2ccc(NC(=S)NC3CCCCC3)cc2)cc1 | 2.7 | 28.0* | -11.0 | 14.9 | 24.7 | 9.8
N#CCC(=O)Nc1ccc(C(=O)NCCc2c[nH]c3ccccc23)cc1 | -1.8 | 18.4* | 0.0 | -8.6 | 4.1 | 24.6
S=c1[nH]nc(-c2cc(-c3ccccc3)n[nH]2)n1/N=C/c1ccc(Br)s1 | 6.2 | 8.5 | -13.3 | 52.9 | -10.5 | 59.5*
O=C(O)COc1ccc(/C=C2/SC(=S)N(Cc3ccccc3)C2=O)cc1 | -0.8 | 4.3 | 22.8 | 3.4 | -4.1 | 15.8
Cc1ccc(C(=O)NC(=S)Nc2ccc(NC(=O)c3cccs3)cc2)cc1[N+](=O)[O-] | 3.5 | 30.7* | 48.0 | -8.0 | 16.9 | 44.6
CC(Sc1ncccn1)C(=O)Nc1ccc2c(c1)OCO2 (configuration not stated) | -0.4 | 1.1 | 1.7 | 0.6 | 8.5 | .
O=C(Nc1ccc(N2CCN(C(=O)c3cccs3)CC2)cc1)c1ccco1 | -0.8 | 4.4 | 5.4 | -1.9 | 4.9 | -5.2
N#Cc1c(NC(=O)CN2C(=O)c3ccccc3C2=O)oc(-c2ccccc2)c1-c1ccccc1 | -1.4 | 17.0* | 4.2 | -5.2 | 4.4 | 2.8
CCN(CC)C(=O)CSc1nc2c(sc(=S)n2-c2ccccc2)c(=O)n1-c1ccc(OC)cc1OC | 1.5 | 11.6* | 14.3 | . | . | 1.5
CCCCCCCCC/C(=N\O)c1ccccn1 | 5.3 | -15.9 | -12.6 | 1.7 | 40.8 | 97.0*
COC(=O)C(C)Sc1nc2ccsc2c(=O)n1Cc1ccccc1 (configuration not stated) | 1.8 | -1.0 | 11.7 | 6.2 | -1.6 | 3.9
Cc1[nH]c2ccccc2c1/C=N/NC(N)=S | 2.1 | -1.5 | 11.4 | 2.2 | -7.0 | 19.8
CCn1cc(S(=O)(=O)Nc2ccccc2C(F)(F)F)cn1 | -0.4 | 0.0 | -16.4 | 0.9 | . | -4.4
Cc1cc(C)nc(SCC(=O)n2c3c(c4ccccc42)CCCC3)n1 | 1.3 | 12.8* | 1.2 | -28.2 | -3.0 | -5.0
COc1ccc(Nc2nc(Cl)nc(NCCO)n2)cc1 | 0.3 | -1.6 | 22.0 | -9.1 | -7.9 | -12.5
CCCCn1nc(C(=O)Nc2cc(C(F)(F)F)ccc2N2CCOCC2)ccc1=O | -2.9 | -3.0 | 38.3 | 8.2 | 13.7 | .
SMILES | MPTP inh | GRIN3A LBD mod | Mdm2 MdmX PPI | CSC inhib | Beta apoptosis | SKKanGAS inh
Cc1ccc(CNC(=O)C2CCC(=O)N(CCc3ccc(Cl)cc3)C2)cc1 (configuration not stated) | 0.0 | 1.8 | -11.9 | -9.9 | . | -20.9
CC(NC(=S)Nc1ccc(Cl)cc1)C(c1ccccc1)N1CCOCC1 (configuration not stated) | 7.5 | -1.6 | 4.6 | -0.8 | -1.1 | -1.6
O=C(OCC(=O)C12CC3CC(CC(C3)C1)C2)c1ccc(O)cc1O | 0.5 | 28.6* | 11.9 | -12.3 | 9.4 | 12.4
CN(C)c1ccc(C=c2c3ccccc3n3c2cc(-c2ccc(Cl)cc2)[n+]3C)cc1 | 21.7 | -4.1 | . | . | . | .
CC(=O)c1c(C)[nH]c(C(=O)Nc2cccc(C#N)c2)c1C | 2.8 | -0.3 | 11.6 | 7.2 | -2.6 | -3.5
FC(F)(F)c1ccccc1/C=N/N1CCN(Cc2ccccc2)CC1 | 2.4 | 18.0* | -21.1 | -4.8 | 5.0 | -17.8
O=c1[nH]c(/C=C/c2ccccc2Cl)nc2ccccc12 | -0.3 | -0.5 | -61.3 | . | . | 1.3
O=C(CSc1nc2ccc(Cl)cc2[nH]1)Nc1ccc2c(c1)CCC2 | 34.2 | 20.7* | -28.6 | 23.4 | -2.9 | 11.0
COc1cnc(-c2ccccc2)nc1Oc1ccc(C(C)(C)C)cc1 | 5.7 | 6.0 | 1.9 | 48.5 | . | 93.3*
CCc1ccccc1N(CC(=O)Nc1cccnc1)S(=O)(=O)c1ccccc1 | -0.1 | 11.7* | -3.1 | 0.7 | 4.9 | -0.4
Cc1ccc(-c2cc(C(=O)N/N=C/C=C/c3ccccc3)n[nH]2)s1 | 8.6 | 18.6* | 27.1 | 65.5 | 33.7 | 31.9
O=C(CN1CCCCCCC1)N/N=C/c1ccc(F)cc1F | -0.7 | 24.2* | -0.4 | 14.3 | 4.4 | -13.3
COC(=O)C(C)NC(=O)C1CCCN1C(=O)CNC(=O)OCc1ccccc1 (configuration not stated) | -0.5 | 0.6 | 16.8 | -6.3 | -1.2 | -0.1
CCCCNc1c(-c2ccc(-c3cccc(Cl)c3)cc2)nc2ccccn12 | 1.2 | -5.2 | -42.7 | 97.2* | 109.9* | 43.2
C=CCn1c(SC(C)CC)nc(O)cc1=O (configuration not stated) | -1.2 | -1.0 | 11.9 | -1.3 | -2.6 | 52.0*
COc1ccccc1-c1nnc(SCC(=O)NCc2c(C)c(Cl)cc(C(C)C)c2O)o1 | 18.2 | 23.0* | 34.1 | -4.0 | -7.4 | 18.8

Compound activity from PubChem.
